Screening results: PubChem, National Center for Advancing Translational Sciences (NCATS)
Compounds with a hit are over-represented: about 11% of the library has one in this group of screens.
IMPase inh – membrane-permeable compound that blocks inositol monophosphatase. P97697. CHO-M1 cells, IP1 accumulation, HTRF TR-FRET ratio. inhibition (IP1 accumulation), % at 46.1 µM. 120,000 tested, under 10 active; active = well fitted curve in the direction sought with a large enough effect in the signal ratio, not every such curve was filed as active; inconclusive = small, poorly fitted or top-dose-only effect, or a change in a side signal; inactive = no such curve, though single readings can be large or run the other way; the % refers to the signal ratio;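 note: cells stimulated with carbachol in lithium chloride buffer; higher means more IMPase inhibition seen as more IP1 and lower FRET ratio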
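CHO-M1 cells (CHO stably expressing M1 receptor), compound up to 46 uM final, stimulated with carbachol (50 uM as added) in buffer with 50mM LiCl, pH 7.4, 30 min at 37C. Cytosolic IP1 read by TR-FRET; AC50 from Hill fits.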
PNC inhibitor – inhibitors of perinucleolar compartment assembly | PC3M PTB-GFP, PNC prevalence imaging, 16 h; hits give low values | activity change (PNC), negative = inhibition, % at 10 µM | 3.1% of 140,000 active | AID 2417;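 active = readout at or below -70, meaning at least 70% loss of cells showing the perinucleolar compartment, a nuclear body marking cancer cells; inconclusive = readout between -30 and a set limit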
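PC3M cells stably expressing PTB-GFP, 750–1000 cells/well, treated 16 h at 37 °C with compound (23 nl of library stock), in duplicate. After paraformaldehyde fixation and Hoechst stain, imaged at 20x; PNC prevalence scored by image analysis.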
HPGD inh – inhibitors of human 15-hydroxyprostaglandin dehydrogenase (HPGD). purified HPGD, NADH fluorescence kinetic, PGE2 substrate. 4.3% of 150,000 active. Potency, µM, most hits filed as inhibitors. P15428. AID 894
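NADH formation kinetics: reaction with 30 uM PGE2 and 1 mM NAD+ (final), 20 nM enzyme, Tris-HCl pH 8 with Tween 20, after 15 min compound preincubation at room temperature. Fluorescence change, last versus first of five reads.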
IMPase Li cell – cell-permeable IMPase inhibitors with lithium potentiation. Potency, µM (series often up to 59.4 µM), most hits filed as inhibitors. CHO-M1 cells, IP1 TR-FRET (IP-One), carbachol + lithium. 0.35% of 210,000 active. AID 1457; active = well fitted curve in the direction sought with a large enough effect; inconclusive = small, poorly fitted or top-dose-only effect, or another doubt; inactive = no such curve, though single readings can be large; an effect the other way counts as inactive or inconclusive;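 note: IP1 builds up when IMPase is blocked and the TR-FRET signal falls; nearly all actives have a fitted effect of over 50% in size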
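Steps: plate 2000 CHO-M1 cells per well and culture 16–30 h; add compound and lithium; incubate 30 min, 37C; add d2-IP1 tracer and Eu cryptate anti-IP1 antibody in lysis buffer; read after 10 min at room temperature.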
ALDH1A1 inh – blocks purified human ALDH1A1 activity; P00352; Purified ALDH1A1, NADH fluorescence, propionaldehyde substrate; Potency, µM (top dose mostly 75.3 µM), most hits filed as inhibitors; 7.3% of 220,000 active; AID 1030
Target sequence (P00352 whole entry, looked up): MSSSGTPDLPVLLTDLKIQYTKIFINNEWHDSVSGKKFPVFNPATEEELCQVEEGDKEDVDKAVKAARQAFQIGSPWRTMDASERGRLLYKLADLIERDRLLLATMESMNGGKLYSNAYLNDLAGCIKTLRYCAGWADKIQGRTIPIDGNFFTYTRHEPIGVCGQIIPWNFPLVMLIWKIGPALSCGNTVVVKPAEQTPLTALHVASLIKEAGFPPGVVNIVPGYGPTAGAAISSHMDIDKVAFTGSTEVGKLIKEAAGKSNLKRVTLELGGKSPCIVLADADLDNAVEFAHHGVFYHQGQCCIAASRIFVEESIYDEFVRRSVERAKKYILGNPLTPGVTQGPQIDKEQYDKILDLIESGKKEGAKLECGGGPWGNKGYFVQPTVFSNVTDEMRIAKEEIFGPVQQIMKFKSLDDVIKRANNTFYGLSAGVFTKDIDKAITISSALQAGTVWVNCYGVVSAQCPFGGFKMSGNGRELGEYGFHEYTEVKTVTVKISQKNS
NPSR antagonist – blocks cAMP signaling of the human neuropeptide S receptor | CHO-NPSR cells, cAMP TR-FRET, antagonist mode | Potency, µM (titrated, usually from 38.3 µM), usual class: inhibitors | 1% of 220,000 active | AID 1461; active = well fitted curve in the direction sought with a large enough effect; inconclusive = small, poorly fitted or top-dose-only effect, or another doubt; inactive = no such curve, though single readings can be large; an effect the other way counts as inactive or inconclusive; note: nearly all actives have a fitted effect of over 50% in size
Hits are given with their value; – = inactive; ? = inconclusive; · = no result given; [ ] = remark or other dose. Unless noted, calls come from the whole dose curve; as a rule, active = well fitted inhibition curve with a large enough effect (not every such curve was filed as active); inconclusive = small, poorly fitted or top-dose-only effect, or another doubt; inactive = no such curve, though single readings can be large or run the other way.

SMILES	IMPase inh	PNC inhibitor	HPGD inh	IMPase Li cell	ALDH1A1 inh	NPSR antagonist
CCN(CC)C(=O)CN(c1cc2c(cc1OC)oc1ccccc12)S(=O)(=O)c1ccc(C)cc1	–	–	–	–	–	–
O=C(COc1ccc2oc(-c3ccccc3)cc(=O)c2c1)Nc1ccccc1	–	-112	–	?	–	–
COc1ccc(C(=O)Nc2ccc(S(=O)(=O)N3CCCCC3C)cc2)c(OC)c1OC (stereo not drawn)	–	?	?	–	17.8µM	?
CCc1nnc(NC(=O)CSc2nnc(-c3ccccc3O)n2CC)s1	–	–	–	–	–	–
CCc1ccccc1NC(=O)CN1C(=O)C2CCCN2c2ncc(Cl)cc21 (stereo not drawn)	–	?	–	–	18µM	–
O=C1CC(c2ccco2)Cc2nc(N3CCN(Cc4ccc5c(c4)OCO5)CC3)ncc21 (stereo not drawn)	–	–	?	–	18µM	–
O=C(CSCc1cccc(F)c1)NCc1ccccc1	·	·	·	–	–	–
CC1CCN(C(=O)CNS(=O)(=O)c2ccc(Br)s2)CC1	–	–	–	–	8.9µM	–
Cn1c2ccccc2c2cnn(CC(=O)Nc3ccc(Cl)cc3)c(=O)c21	·	·	·	·	·	–
Nc1c(C(=O)NCc2ccco2)sc2nc(N3CCOCC3)c3c(c12)CCCC3	–	–	?	10µM	?	–
c1ccc(CN2CCN(c3nc(-c4ccccc4)nc4ccccc34)CC2)cc1	–	?	–	–	–	–
Cc1ccc(-c2cc(C(=O)NN3CCOCC3)c3cc(Br)ccc3n2)o1	·	·	·	–	?	–
CCOc1ccc2nc(Cl)c(/C=C/C(=O)c3ccco3)cc2c1	–	?	–	–	?	–
O=C(NC(O)C(=O)c1ccccc1)c1cccs1 (stereo not drawn)	–	–	–	–	?	–
CC(=O)Nc1nc(-c2ccc([N+](=O)[O-])cc2)cs1	·	·	·	–	–	–
Cc1oc(-c2ccccc2Cl)nc1CSc1nc2c(c(=O)[nH]1)CCCC2	·	·	·	·	·	–
Cc1cccc(-n2ncc3c(NCc4cccs4)ncnc32)c1	–	–	?	–	?	–
COc1ccc(-c2noc(CN(C)C3CCOCC3)n2)cc1	·	·	·	–	–	–
O=C(Nc1nncs1)c1c(F)c(F)c(F)c(F)c1F	–	?	22µM	–	18µM	–
CCn1c(CSc2nc(C)cc(C)n2)nnc1SCC(=O)Nc1cccc2ccccc12	–	-107	–	–	–	–
CCOC(=O)CC1C(=O)NCCN1C(=S)Nc1ccccc1 (stereo not drawn)	·	-91.0	–	–	?	–
Cc1cccc(Nc2nc(N)c([N+](=O)[O-])c(N3CCCC(C)C3)n2)c1 (stereo not drawn)	–	–	–	–	?	–
O=C(CN(Cc1ccco1)C(=O)CNS(=O)(=O)c1ccc(Cl)cc1)NC1CCCCC1	–	–	–	–	–	–
CC(C)(C)SCCNC(=O)/C=C/c1ccc([N+](=O)[O-])cc1	·	?	–	–	?	–
O=C(CSc1nnc(CNC(=O)c2ccccc2F)o1)Nc1ccc2c(c1)OCCO2	–	–	–	–	10µM	–
SMILES	IMPase inh	PNC inhibitor	HPGD inh	IMPase Li cell	ALDH1A1 inh	NPSR antagonist
CCCCNc1ccc(S(N)(=O)=O)cc1[N+](=O)[O-]	·	-113	–	–	–	–
O=C(CCl)Nc1nc(-c2ccco2)c(-c2ccco2)s1	·	–	?	–	0.4µM	–
O=C1C2C(c3ccccc3)C=CC(c3ccccc3)C2C(=O)N1c1ccncc1 (stereo not drawn)	–	–	–	–	–	?
COC(=O)[C@@H](NC(=O)N1CCc2nc(-c3ccc(OC)cc3C)c3c(c2C1)CO[C@@H](c1ccccc1)C3)C(C)C	·	·	–	–	?	·
C=CCN1c2ccccc2[C@]23C[C@@H](C(=O)OC)N(C(=O)CC(C)C)C2=NC(C(=O)OC)=C(C(=O)OC)[C@H]13	·	·	–	–	–[13.5 µM]	–
CCOc1ccc(NC(=O)Nc2cc(-c3ccccc3)sc2C(=O)OC)cc1	–	?	–	–	–	–
O=C(CCNS(=O)(=O)c1cccc2nsnc12)NC1CCN(Cc2ccccc2)CC1	–	-112	–	–	–	–
CCC(=O)Nc1ccc(NC(=O)CSc2nnnn2-c2ccc3c(c2)OCCO3)cc1	·	·	·	–	–	–
CC(C)NC(=O)C1CCN(C(=O)c2cc3sccc3n2Cc2ccc(F)cc2)CC1	–	–	–	–	12.6µM	–
NS(=O)(=O)c1ccc2c(c1)C1C=CCC1C(C1CC=CCC1)N2 (stereo not drawn)	–	–	–	–	?	–
Oc1ccc(CN2CCCCC2)c2cccnc12	–	–	–	–	?	–
COc1ccc(C(=O)Nc2cc(C(=O)NCCc3ccccc3)ccc2Cl)cc1	–	?	–	–	–	–
Cc1c(Cc2ccc3c(c2)OCO3)sc(NC(=O)c2cccc3ccccc23)c1C(N)=O	·	–	14.1µM	–	14.1µM	–
CCOC(=O)c1ccc(N=C2SC(C(=O)NC)CC(=O)N2Cc2ccc(F)cc2)cc1 (stereo not drawn)	·	·	·	–	–	–
CC(=O)c1cccc(NC(=S)NC(=O)CC(C)(C)C)c1	–	–	15.8µM	–	–	–
N#C/C(=C\c1cc2ccccc2nc1N1CCOCC1)C(=O)Nc1ccc(N2CCOCC2)cc1	·	?	–	–	–	–
CCOc1ccc(C2Nc3ccccc3-c3nnc(SCc4ccccc4)nc3O2)cc1OC (stereo not drawn)	–	·	·	·	·	·
Cc1ccc(C(=O)Nc2ncc(Cc3ccc(SC(F)F)cc3)s2)cc1	–	-82.4	–	–	–	–
COC(=O)[C@@]1(Cc2ccc(F)cc2)[C@H]2c3cc(C(=O)N4CCCC4)n(Cc4ccc(Cl)c(C(F)(F)F)c4)c3C[C@H]2CN1C(=O)c1ccccc1	·	·	–	–	–	·
COc1ccc(NC(=O)c2ccc3c(c2)NC(=O)CS3)cc1S(=O)(=O)Nc1ccc(Br)cc1	·	·	·	–	10µM	–
Clc1ccccc1-c1nn2c(-c3ccncc3)nnc2s1	–	–	11.2µM	–	11.2µM	–
CCOc1ccc(N2C(=O)CN(O)C=C3N=c4ccccc4=C32)cc1	·	·	·	?	10µM	–
COc1ccc(/C=C2\CCCC3C2=NC(=S)NC3c2ccc(OC)cc2)cc1 (stereo not drawn)	·	–	?	–	8.91µM	–
CC(C)CNC(=O)CC(=O)NN=C1CCCC1	·	-113.4	–	–	–	–
